The text below walks through data of PubChem BioAssay.

Several values for one entry are separate records, joined by “and”; a condition that tells them apart may be missing. Equal entries are not always repeated. For some of these results: Potency and affinity values are given separately. Activity calls are given as the source filed them. Unless noted, how the calls were made is not given here.

A short description of assay [1]: P. berghei load reduction in hepatocytes – cell-based, HepG2, luciferase luminescence, HepG2 viability, primary screen (AID 624349; in the data active means parasite load remaining mostly below about 12%, no sharp cut-off; inactive means mostly above about 10%;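 further: 100% = mean of DMSO negative control wells on the same plate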). The following applies: P. berghei liver stage in HepG2, luciferase luminescence, concentration not given here; parasite load remaining: stronger effect = lower value; viability: measured here: HepG2 viability without parasites.
Assay [2] deals with 6-phosphogluconate dehydrogenase, decarboxylating (Homo sapiens) (UniProt P52209). The assay is described as follows: inhibition of human phosphogluconate dehydrogenase – biochemical, recombinant enzyme, NADPH absorbance, primary screen (AID 1159550;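 active means at least 20% inhibition of 6-phosphogluconate dehydrogenase activity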). The following applies: recombinant 6PGD, NADPH absorbance 341 nm; at 10 µM; stronger effect = higher value.
A short description of assay [3]: EMT-state selective cytotoxicity in co-culture – imaging, PC-3E GFP, TEM4-18 mCherry, primary screen (AID 1345086;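 active means compounds killing one labelled cell type while sparing the other, by normalised counts and ratio limits, not self-fluorescent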;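 on all read-outs here: cells exposed to compound for 72 h before imaging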;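 on red/green cell ratio (normalised): normalised mesenchymal count divided by normalised epithelial count so high means epithelial killing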). The note with it: PC-3E GFP / TEM4-18 mCherry co-culture, imaging cell counts, at 1 µM; for red/green cell ratio (normalised): actives lie on both sides.
In assay [4] the test system is Aerobactin synthetase IucA (Klebsiella pneumoniae hvKP1). The assay is described as follows: IucA enzyme inhibition, primary screen, biochemical, Spectrum library (AID 1346200).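 Further: 100% = wells without compound and 0% = wells lacking enzyme.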 The note with it: malachite green pyrophosphate, A620, at 8 µM, stronger effect = lower value.
Assay [5] deals with NAD(+) hydrolase SARM1 (Homo sapiens) (UniProt Q6SZW1). Nature of the assay: blocking NAD cleavage by SARM1 SAM-TIR – cell lysate, NAD-Glo luminescence (AID 1508614;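 active means compound whose remaining NAD level is above about 45 nM, limit read from the data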). The note with it: SAM-TIR HEK293T lysate NADase, at 1 µM, stronger effect = higher value.
Assay [6] has as its target Mitogen-activated protein kinase 7 (Homo sapiens) (UniProt Q13164). Nature of the assay: Gal4-ERK5 driven luciferase induction – cell-based, HTS, primary screen (AID 1508626;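 active means luciferase signal above three times the same-plate solvent-only control wells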;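 further: luciferase driven by Gal4-ERK5 fusion binding five Gal4 sites before minimal TATA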). The note with it: HeLa Gal4-ERK5 transactivation, 18 h, at 5 µM, stronger effect = higher value.
Assay [7] is described as follows: blockers of polyQ-driven CASP3 activation – cell-based (AID 1583). The note with it: polyglutamine-induced caspase-3 activation, cell assay; stronger effect = higher value;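 tested at 10 µM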.
The nature of assay [8]: yeast 75Q aggregation reduction – 75Q-TubU reporter (AID 1593). The note with it: Yeast 75Q polyglutamine aggregation reporter.
Assay [9] is described as follows: restoration of touch response, mutant HTT neurons – whole organism, C. elegans mechanosensory neurons, N-terminal huntingtin (AID 1599). The following applies: C. elegans polyQ-huntingtin mechanosensory neurons, stronger effect = higher value.
A short description of assay [10]: blockers of cytochrome c efflux from mitochondria – biochemical, purified mitochondria (AID 1603).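 Further: mouse liver mitochondria challenged with calcium chloride; signal normalized to the plate average as 100%.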 The following applies: stronger effect = lower value.
A short description of assay [11]: polyglutamine aggregate formation blockers (AID 1604). The following applies: polyglutamine-induced protein aggregation inhibition assay; stronger effect = higher value; tested at 2.5 µM.
Assay [12] in a line: glutamate transport activators, MN-1 cells, MN-1 cell line (AID 1612).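 Further: tested at 1 µM final; 0% = mean of DMSO vehicle wells on each plate; positive means more glutamate uptake than control and negative means less.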 The note with it: MN-1 motor neuron cells, stronger effect = higher value.
Assay [13] is described as follows: GFP-Q80 aggregate reduction, neuronal-like cells, cell-based, NGF-treated PC12, GFPQ80 (AID 1614).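 Further: lower means fewer inclusions and 0 means no inclusions at all.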 The note with it: PC12 NGF-treated GFP-polyQ80 inclusion reduction.
Assay [14] in a line: 75Q-TubH aggregate inhibition, S. cerevisiae, yeast (AID 1616). The note with it: S. cerevisiae 75Q-TubH polyglutamine aggregation suppression; stronger effect = higher value.
A short description of assay [15]: compounds altering viability of human ES cells (AID 493140).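 Further: cells exposed to compounds for four days before counting.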 The note with it: human embryonic stem cell survival screen; stronger effect = higher value.
Assay [16] can be described thus: viability loss with induced miR-34 in A549 – imaging, A549 dox-inducible miR-34, nuclei and caspase counts, primary screen (AID 1347080;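 active means compounds whose cell count with miR-34 switched on is under 0.7 times the count with it off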). The note with it: A549 miR-34 inducible, Hoechst nuclei count, 48 h.
Assay [17] in a line: galactose survival enhancers in mitochondrial complex I cybrids – cell-based, galactose medium, ATP luminescence, primary screen (AID 1645843;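 active means z-score of at least 1.8 in each of two replicates, scored against plate mean and spread of sample wells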;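 further: positive z means more ATP and so rescue of galactose-driven cybrid death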). The note with it: complex I mutant cybrid cells, 72 h, stronger effect = higher value.
Setting [18] is: measured here: epithelial PC-3E GFP cell survival.
Where [19] appears, read: measured here: mesenchymal TEM4-18 mCherry cell survival.
The mark [20] stands for this setting: counts scaled to control wells, 1 = unselective.
[21] abbreviates: measured here: relative caspase fold change +Dox/-Dox.
Setting [22] is: measured here: total cells with miR-34 induction, stronger effect = lower value.
Setting [23] is: measured here: total cells without miR-34 induction.

Mitogen-activated protein kinase 7 (Homo sapiens), sequence (Q13164 whole entry, looked up, the tested form may be a part): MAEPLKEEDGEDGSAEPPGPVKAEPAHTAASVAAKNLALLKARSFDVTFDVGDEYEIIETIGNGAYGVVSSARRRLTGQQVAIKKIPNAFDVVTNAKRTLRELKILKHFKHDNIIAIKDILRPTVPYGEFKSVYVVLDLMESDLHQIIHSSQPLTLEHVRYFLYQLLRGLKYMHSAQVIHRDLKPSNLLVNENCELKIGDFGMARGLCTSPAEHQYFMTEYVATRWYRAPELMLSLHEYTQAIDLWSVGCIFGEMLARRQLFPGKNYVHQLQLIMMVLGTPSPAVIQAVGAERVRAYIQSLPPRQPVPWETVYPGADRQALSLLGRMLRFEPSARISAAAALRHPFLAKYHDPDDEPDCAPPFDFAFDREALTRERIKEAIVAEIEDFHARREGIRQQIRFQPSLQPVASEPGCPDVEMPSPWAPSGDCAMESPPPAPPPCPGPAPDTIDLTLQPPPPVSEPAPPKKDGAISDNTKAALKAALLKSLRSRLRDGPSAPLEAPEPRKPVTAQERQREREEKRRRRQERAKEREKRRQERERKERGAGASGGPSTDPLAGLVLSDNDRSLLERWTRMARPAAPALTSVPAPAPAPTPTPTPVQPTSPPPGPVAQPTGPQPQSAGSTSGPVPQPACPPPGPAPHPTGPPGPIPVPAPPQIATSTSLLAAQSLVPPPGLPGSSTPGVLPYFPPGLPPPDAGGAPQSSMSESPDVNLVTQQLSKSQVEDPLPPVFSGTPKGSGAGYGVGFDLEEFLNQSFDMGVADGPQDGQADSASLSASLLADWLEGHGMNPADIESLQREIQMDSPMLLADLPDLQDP
6-phosphogluconate dehydrogenase, decarboxylating (Homo sapiens), sequence (P52209 whole entry, looked up): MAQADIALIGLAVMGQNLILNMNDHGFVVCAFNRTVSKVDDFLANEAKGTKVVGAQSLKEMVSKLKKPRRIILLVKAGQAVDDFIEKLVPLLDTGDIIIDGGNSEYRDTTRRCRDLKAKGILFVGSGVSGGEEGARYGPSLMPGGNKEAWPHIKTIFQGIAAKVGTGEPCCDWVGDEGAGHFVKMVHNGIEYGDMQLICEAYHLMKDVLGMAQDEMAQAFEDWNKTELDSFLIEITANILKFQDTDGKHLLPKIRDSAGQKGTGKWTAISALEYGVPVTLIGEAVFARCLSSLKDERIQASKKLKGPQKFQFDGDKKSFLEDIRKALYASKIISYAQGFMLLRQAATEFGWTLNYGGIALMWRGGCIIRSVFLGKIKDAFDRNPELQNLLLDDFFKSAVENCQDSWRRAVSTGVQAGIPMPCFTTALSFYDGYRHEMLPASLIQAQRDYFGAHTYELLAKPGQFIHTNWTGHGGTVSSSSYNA
NAD(+) hydrolase SARM1 (Homo sapiens), sequence (Q6SZW1 whole entry, looked up, the tested form may be a part): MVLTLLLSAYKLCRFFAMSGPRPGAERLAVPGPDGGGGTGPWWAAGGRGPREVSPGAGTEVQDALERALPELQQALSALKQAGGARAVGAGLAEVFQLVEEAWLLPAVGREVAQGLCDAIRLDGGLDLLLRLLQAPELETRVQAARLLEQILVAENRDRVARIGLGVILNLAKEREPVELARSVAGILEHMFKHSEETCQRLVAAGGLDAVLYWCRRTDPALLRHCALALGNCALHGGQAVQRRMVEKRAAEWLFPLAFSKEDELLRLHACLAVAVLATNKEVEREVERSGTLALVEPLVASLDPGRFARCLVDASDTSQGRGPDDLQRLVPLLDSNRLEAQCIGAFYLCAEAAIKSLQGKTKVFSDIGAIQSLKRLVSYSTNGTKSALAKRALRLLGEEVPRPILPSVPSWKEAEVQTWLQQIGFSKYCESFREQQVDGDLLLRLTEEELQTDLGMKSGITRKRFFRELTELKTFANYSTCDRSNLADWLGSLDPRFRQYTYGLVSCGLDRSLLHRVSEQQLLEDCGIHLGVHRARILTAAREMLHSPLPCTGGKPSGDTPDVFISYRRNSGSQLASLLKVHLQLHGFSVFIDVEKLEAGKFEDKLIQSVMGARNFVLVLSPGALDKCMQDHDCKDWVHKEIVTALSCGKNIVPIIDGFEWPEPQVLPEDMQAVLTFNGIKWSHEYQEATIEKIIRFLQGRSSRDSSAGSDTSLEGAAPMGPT

The viability is a read-out of living cells in per cent, often relative to untreated cells. Usually inhibition stands for the drop in the measured response relative to a control, in per cent. Turning to `O=C1C=C2C=C[C@@H]3C[C@@]2(O1)[C@H]1CCCCN31`, the parasite load remaining in [1] was 73.8% (inactive). Also, the viability in assay [1] came to 90.5%. Also, the inhibition in assay [2] is 6.02% (inactive). In [3], the red/green cell ratio (normalised) is 0.9 (inactive). Moreover, the normalised cell number was 1.21 in assay [3] (setting [18]) and 1.09 in assay [3] (setting [19]). The activity remaining in [4] is 109% (inactive). Moreover, in assay [5], the remaining NAD was 10 nM (inactive). Besides, in [6], the luciferase signal was 92 AU (inactive).

On to `COC1=C[C@@H]2[C@@H]3Cc4ccc(OC)c(O)c4[C@]2(CCN3C)CC1=O`, for which the inhibition in assay [2] was 2.36% (inactive). Besides, in assay [3], the red/green cell ratio (normalised) is 0.75 (inactive). Besides, the normalised cell number came to 1.39 in [3] (setting [18]) and 1.03 in [3] (setting [19]). Besides, the activity remaining in assay [4] was 94.1% (inactive). The luciferase signal in assay [6] is 72 AU (inactive).

Consider `O=C(O)CCCOc1ccc(Cl)cc1Cl`, for which the inhibition in assay [2] is -17.1% (inactive). Also, the red/green cell ratio (normalised) in assay [3] (setting [20]) was 0.77 (inactive). The normalised cell number in assay [3] (setting [18]) is 1.36; in assay [3] (setting [19]) it was 1.05. Further, in assay [4], the activity remaining was 103% (inactive).

As for `OC1CCCCC1N1CCC(c2ccccc2)CC1` (stereo not drawn), the inhibition is -2.9% in assay [7] and 1.03% (inactive) in [2]. In assay [8], this molecule showed a score of 1.36. For the same molecule, the rescue above control in assay [9] stood at 12.8. The cytochrome c release ratio in assay [10] was found to be 1.15. Also, the inhibition of aggregation in [11] stood at 57.4%. Further, the glutamate uptake change in assay [12] is -9.45%. The molecule also showed an inclusion score in assay [13] of 2. Also, the aggregation suppression score in assay [14] was determined as 1.46. The survival in [15] is 2.42 (inactive). The parasite load remaining in assay [1] is 122% (inactive) and 70.2% (inactive). In [1], the viability is 88.2% and 106%. Moreover, in assay [3], the red/green cell ratio (normalised) is 0.98 (inactive). For the same molecule, the normalised cell number in assay [3] (setting [18]) turned out to be 1.07; in assay [3] (setting [19]), 1.05. The activity remaining in [4] is 87.4% (inactive). Also, the fold change was 0.987 (inactive) and 1.03 (inactive) and 0.84 (inactive) in [16] (stronger effect = lower value); 1.87 and 1.57 and 4 in [16] (setting [21]). The cell count in [16] (setting [22]) is 10100 and 9780 and 10400; in assay [16] (setting [23]), 10200 and 9480 and 12300. In addition, in assay [6], the luciferase signal is 60 AU (inactive). Moreover, the z-score in assay [17] was 0.03 (inactive) and 0.65 (inactive).

Consider `CN[C@@H]1[C@@H](O)C(OC2[C@@H](N)C[C@@H](N)[C@H](O[C@H]3O[C@H](C(C)O)[C@@H](O)[C@H](O)[C@H]3N)[C@H]2O)OC[C@]1(C)O` (stereo partly drawn), for which the inhibition in assay [2] is 15.2% (inactive). In addition, the red/green cell ratio (normalised) in assay [3] (setting [20]) was 1.08 (inactive). Also, the figures for the normalised cell number in [3] (setting [18]) and in assay [3] (setting [19]) were 0.91 and 0.99, respectively. In [4], the activity remaining was 111% (inactive).

Take `C=CCC1(C(C)CCC)C(=O)N=C(S)NC1=O` (stereo not drawn): the values for the inhibition in assay [7] and in [2] were 1.58% and 2.84% (inactive), respectively. The molecule further came in with a score in assay [8] of 1.49. In assay [9], this molecule had a rescue above control of 6.87. Further, in assay [10], the cytochrome c release ratio was 0.94. Moreover, in [11], the inhibition of aggregation stood at 42.9%. For the same molecule, in assay [12], the glutamate uptake change is 8.72%. In [13], this molecule had an inclusion score of 2. Besides, in assay [14], the aggregation suppression score came to 1.19. For the same molecule, the parasite load remaining in assay [1] is 21.5% (inactive). Besides, the viability in assay [1] came to 101%. In addition, the red/green cell ratio (normalised) in [3] is 1.3 (inactive). In addition, the values for the normalised cell number in assay [3] (setting [18]) and in [3] (setting [19]) were 0.79 and 1.03, respectively. Further, the activity remaining in assay [4] is 110% (inactive). For the same molecule, the fold change in assay [16] (stronger effect = lower value) was 0.918 (inactive); in assay [16] (setting [21]), 2.58. Also, the cell count in [16] (setting [22]) is 11400; in [16] (setting [23]), 12400. Moreover, the remaining NAD in assay [5] is 10 nM (inactive). Further, in assay [6], the luciferase signal is 84 AU (inactive).

`COc1cc([C@@H]2c3cc4c(cc3[C@@H](O)C3COC(=O)C32)OCO4)cc(OC)c1O` (stereo partly drawn): in [2], the inhibition is 4.81% (inactive). The red/green cell ratio (normalised) in assay [3] was 1.06 (inactive). The results for the normalised cell number in assay [3] (setting [18]) and in assay [3] (setting [19]) were 0.29 and 0.31, respectively. Moreover, the activity remaining in assay [4] is 118% (inactive).
